A selection: hits, their analogues and other compounds. The true share with any hit is near 12%.
G9a block – qHTS Assay for Inhibitors of Histone Lysine Methyltransferase G9a; Histone-lysine N-methyltransferase EHMT2 (Homo sapiens), Q96KQ7; G9a H3K9 monomethylation, AlphaScreen, 2 h; Potency, µM (series often up to 102 µM), without a hit: top-dose activity, negative = inhibition, hits mostly inhibitors; actives 8.8% (n = 350,000); AID 504332, 2011; note: % is set by controls: 0 for no effect and ±100 for the full control effect; nearly all actives have a fitted effect of over 75% in size
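Compounds were preincubated with 20 nM G9a for 15 min, after which biotinylated H3K9 peptide (500 nM) and SAM (20 uM) started a 2 h room-temperature reaction. Monomethylated product was quantified by antibody-based AlphaScreen chemiluminescence.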
HP1b chromo inh – HTS for Inhibitors of HP1-beta Chromodomain Interactions with Methylated Histone Tails | Chromobox protein homolog 1 (Homo sapiens), P83916 | AlphaScreen HP1-beta / biotin-H3K9me3 peptide binding | Potency, µM (doses to about 114 µM), for inactives: at the top dose activity change, negative = inhibition, most hits filed as inhibitors | actives 0.56% (n = 390,000); note: nearly all actives have a fitted effect of over 70% in size
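AlphaScreen: HP1-beta (50 nM) preformed 30 min with biotin-H3(1-18)K9me3 peptide (50 nM) in PBS pH 7.4, 0.01% Tween-20. Compound added for 30 min at RT, then streptavidin donor/nickel chelate acceptor beads (10 ug/mL) for 30 min.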
L3MBTL1 block – qHTS Assay for the Inhibitors of L3MBTL1. Potency, µM (titrated, usually from 57.1 µM), for the others: top-dose activity, negative = inhibition, usual class: inhibitors. Lethal(3)malignant brain tumor-like protein 1 (Homo sapiens), Q9Y468. AlphaScreen L3MBTL1–H3K9me1 peptide binding. actives 0.66% (n = 230,000). AID 485360, 2010; note: % is set by controls: 0 for no effect and ±100 for the full control effect; nearly all actives have a fitted effect of over 60% in size
Target sequence (Q9Y468 whole entry, looked up): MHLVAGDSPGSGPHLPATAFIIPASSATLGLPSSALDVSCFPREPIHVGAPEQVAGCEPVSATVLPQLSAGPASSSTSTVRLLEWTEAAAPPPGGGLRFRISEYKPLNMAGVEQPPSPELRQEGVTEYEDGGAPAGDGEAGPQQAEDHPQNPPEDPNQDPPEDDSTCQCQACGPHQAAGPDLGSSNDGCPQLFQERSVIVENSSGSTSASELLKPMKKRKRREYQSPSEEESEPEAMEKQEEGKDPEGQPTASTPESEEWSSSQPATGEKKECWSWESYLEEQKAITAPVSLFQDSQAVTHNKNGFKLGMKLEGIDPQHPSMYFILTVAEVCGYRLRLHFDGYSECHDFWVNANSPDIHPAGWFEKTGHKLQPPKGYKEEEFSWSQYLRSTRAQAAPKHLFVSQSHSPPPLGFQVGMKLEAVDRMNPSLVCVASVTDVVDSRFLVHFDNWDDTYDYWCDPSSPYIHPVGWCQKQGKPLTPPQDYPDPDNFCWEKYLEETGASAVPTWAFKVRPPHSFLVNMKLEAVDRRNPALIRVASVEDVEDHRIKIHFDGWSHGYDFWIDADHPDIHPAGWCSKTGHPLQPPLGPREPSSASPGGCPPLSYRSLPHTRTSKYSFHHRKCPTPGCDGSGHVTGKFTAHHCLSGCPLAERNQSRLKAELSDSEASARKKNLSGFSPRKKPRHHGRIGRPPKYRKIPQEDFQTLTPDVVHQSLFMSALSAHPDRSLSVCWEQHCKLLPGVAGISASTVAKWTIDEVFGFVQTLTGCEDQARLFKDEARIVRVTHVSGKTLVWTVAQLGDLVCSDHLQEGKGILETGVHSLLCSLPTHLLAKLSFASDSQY
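Displacement of a biotinylated histone H3(1-15) peptide monomethylated at Lys9 (75 nM) from L3MBTL1 (50 nM) was measured by AlphaScreen after a 30 min room-temperature compound incubation; cefsulodin titration served as intraplate control.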
JMJD2A Tudor – qHTS Assay for Inhibitors of JMJD2A-Tudor Domain; Lysine-specific demethylase 4A (Homo sapiens), O75164; AlphaScreen JMJD2A-Tudor / H3K4me3 peptide binding; Potency, µM (doses to about 114 µM), for inactives: at the top dose activity change, negative = inhibition, most hits filed as inhibitors; AID 504339, 2011; actives 4.4% (n = 390,000); note: % is set by controls: 0 for no effect and ±100 for the full control effect; nearly all actives have a fitted effect of over 50% in size
BAZ2B block – qHTS Assay for Inhibitors of BAZ2B | actives 4.4% (n = 360,000) | AlphaScreen BAZ2B-H3K14Ac peptide displacement | Bromodomain adjacent to zinc finger domain protein 2B (Homo sapiens), Q9UIF8 | Potency, µM (top dose mostly 114 µM), for inactives: at the top dose activity change, negative = inhibition, usual class: inhibitors; note: % is set by controls: 0 for no effect and ±100 for the full control effect; nearly all actives have a fitted effect of over 60% in size
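BAZ2B 50 nM plus b-H3(5-23)K14Ac 50 nM, PBS pH 7.4/0.01% Tween-20, 30 min RT; compound added (max 110 uM), 30 min RT; streptavidin donor/Ni-chelate acceptor beads 10 ug/mL final, 20 min dark; AlphaScreen read.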
Sfp PPTase inh – qHTS Assay for Inhibitors of Bacillus subtilis Sfp phosphopantetheinyl transferase (PPTase); actives 3.5% (n = 310,000); Potency, µM, without a hit: largest response in the series, negative = inhibition, actives largely listed as inhibitors; Biochemical Sfp PPTase activity, qHTS; 4'-phosphopantetheinyl transferase ffp (Bacillus subtilis), Q9F4F7;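 note: the enzyme is Sfp with the accession as filed and its product quenches rhodamine fluorescence; 0% = enzyme reaction without inhibitor and -100% = no enzyme wells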
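Step 1, compound plus 15 nM Sfp-PPTase, 15 min, room temperature. Step 2, add rhodamine-CoA (5 uM) and BHQ-2-YbbR (12.5 uM). Step 3, read 525/598 nm fluorescence at 0 and 30 min.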
Active calls of the source: *; [ ] = remark or other dose. Calls come from the whole dose curve; as a rule, active = well fitted curve in the direction sought with a large enough effect; inconclusive = small, poorly fitted or top-dose-only effect, or another doubt; inactive = no such curve, though single readings can be large; an effect the other way counts as inactive or inconclusive. Potency is the fitted concentration of half-maximal effect.

Screening COC(=O)c1sc(NC(=O)c2ccc(Cn3cc(Cl)cn3)o2)c(C#N)c1C returned G9a block 7.9µM*, HP1b chromo inh -41%, L3MBTL1 block -14%, JMJD2A Tudor inconclusive, BAZ2B block -37% and Sfp PPTase inh 16µM*.
COc1ccccc1C(=O)CSc1nccn1C was read as G9a block inconclusive, HP1b chromo inh -5%, JMJD2A Tudor -20%, BAZ2B block -5% and Sfp PPTase inh 56µM*.
Screening Cc1ccc(NC(=O)C(=O)NCC(c2ccc3c(c2)OCO3)N2CCN(c3ccccc3)CC2)cc1 (stereo unspecified) returned G9a block 3%[59 µM], HP1b chromo inh 16%[57 µM], JMJD2A Tudor -24% and BAZ2B block 2%.
`CC(C)c1nc(C(=O)N2CCc3c([nH]c4ccccc34)C2c2ccccn2)cs1` (stereo unspecified) gave HP1b chromo inh -18%, L3MBTL1 block inconclusive, JMJD2A Tudor 56µM*, BAZ2B block 22µM* and Sfp PPTase inh -13%.
`O=C(N/N=C/c1ccnc2ccccc12)c1ccccc1O` gave G9a block 4%, HP1b chromo inh 1%, JMJD2A Tudor 100µM*, BAZ2B block -14% and Sfp PPTase inh 4%.
`CC(C)Cn1cnc2sc3c(c2c1=N)CCCC3` gave G9a block -6%[59 µM], HP1b chromo inh 20%, JMJD2A Tudor 5%, BAZ2B block 3% and Sfp PPTase inh 0%.
For Nc1c(-c2nc(-c3ccccc3)cs2)c2ccccn2c1C(=O)c1ccc2c(c1)OCO2 the results were G9a block 0%[59 µM], HP1b chromo inh 38%, JMJD2A Tudor 2% and BAZ2B block 7%.
`Nc1ccc2nn(-c3ccccc3)nc2c1` gave HP1b chromo inh -25%, L3MBTL1 block -1%, JMJD2A Tudor -21%, BAZ2B block -16% and Sfp PPTase inh -17%.
For CCOc1ccc(C(=O)c2cn(CC(=O)Nc3ccc(C)c(C)c3)c3ccc(OCC)cc3c2=O)cc1 the results were G9a block 5%[59 µM], HP1b chromo inh 38%, JMJD2A Tudor 1% and BAZ2B block 3%.
`N#C/C(=C\c1ccc(OCc2ccc(F)cc2)cc1)C(=O)Nc1cccc(C(=O)O)c1` gave G9a block -8%[12.7 µM], HP1b chromo inh 22%, JMJD2A Tudor -31%, BAZ2B block 79µM* and Sfp PPTase inh 11%.
For Cn1c(C(=O)NCc2ccccc2Cl)cc2sc(Cl)cc21 the results were G9a block 5%[59 µM], HP1b chromo inh 61%, JMJD2A Tudor -5% and BAZ2B block -33%.
For CCc1cc(C=NC2CCCCC2)c(O)s1 the results were G9a block 13µM*, HP1b chromo inh -10%, L3MBTL1 block -26%, JMJD2A Tudor -35%[57.1 µM], BAZ2B block -31% and Sfp PPTase inh -20%.
Screening Cc1ccc(NC2CCCN(C(=O)c3cn(C)c4ccccc34)C2)cc1C (stereo unspecified) returned G9a block inconclusive, HP1b chromo inh -14%, JMJD2A Tudor 25µM*, BAZ2B block inconclusive and Sfp PPTase inh -7%.
`COc1cc(/C=C(\C#N)c2nnc(N3CCOCC3)n2-c2ccccc2)ccc1O` gave G9a block inconclusive, HP1b chromo inh 21%, L3MBTL1 block -10%, JMJD2A Tudor -13%, BAZ2B block -2% and Sfp PPTase inh -1%.
Screening Cc1cccc(OCC(=O)N(Cc2cccs2)C2CCS(=O)(=O)C2)c1C (stereo unspecified) returned G9a block 50µM*, HP1b chromo inh 24%, L3MBTL1 block -1%, JMJD2A Tudor -12%, BAZ2B block 13% and Sfp PPTase inh -7%.
Screening CCCC(=O)NC(c1ccc(OC)c(OC)c1)c1cc(Cl)c2cccnc2c1O (stereo unspecified) returned HP1b chromo inh 37%, L3MBTL1 block 9%, JMJD2A Tudor -21%, BAZ2B block -11% and Sfp PPTase inh inconclusive.
Screening COC(=O)NC(c1cccc(C)c1)[C@@]1(C(=O)OC)CCCC1=O (stereo partly specified) returned Sfp PPTase inh 18%.
`COc1ccccc1N1CCN(C(=O)Cn2ncc3c(=O)oc4ccc(C)cc4c32)CC1` gave G9a block -10%[59 µM], HP1b chromo inh 37%, JMJD2A Tudor -2% and BAZ2B block -14%.
For Cc1ccc(NC(=O)CN2C(=O)N/C(=C/c3ccco3)C2=O)cc1 the results were G9a block 0%[0.0925 µM], HP1b chromo inh 5%, L3MBTL1 block -88%, JMJD2A Tudor -33%, BAZ2B block -7% and Sfp PPTase inh 45µM*.
Screening COc1nccnc1NS(=O)(=O)c1ccc(NC(=S)NC(=O)c2ccccc2F)cc1 returned G9a block inconclusive, HP1b chromo inh inconclusive, L3MBTL1 block -16%, JMJD2A Tudor inconclusive, BAZ2B block inconclusive and Sfp PPTase inh -23%.
For CC(=O)Nc1ccc(-n2c(CCC(=O)O)ccc2-c2ccc(C)cc2)cc1 the results were G9a block 14µM*, HP1b chromo inh -5%, JMJD2A Tudor -31% and BAZ2B block -32%.
`Cc1sc(-n2c(C)ccc2C)c(C#N)c1C` gave G9a block 7.9µM*, HP1b chromo inh -33%, L3MBTL1 block -2%, JMJD2A Tudor -36%, BAZ2B block -6% and Sfp PPTase inh 63µM*.
Screening COc1ccccc1C1=CN(Cc2ccccc2)CCC1=O returned HP1b chromo inh 39%, L3MBTL1 block 1% and JMJD2A Tudor -4%.
`CCc1cccc(CC)c1NC(=O)C1CN(S(=O)(=O)c2ccccc2)CCN1S(=O)(=O)c1ccccc1` (stereo unspecified) gave G9a block inconclusive, HP1b chromo inh 13%, L3MBTL1 block 2%, JMJD2A Tudor -9%, BAZ2B block -3% and Sfp PPTase inh 13%.
CC(C)(C)c1ccc2c(c1)OC(C(=O)N/N=C\c1ccc(-c3cccc(C(=O)O)c3)o1)CO2 (stereo unspecified) was read as G9a block 40µM*, HP1b chromo inh 3%, L3MBTL1 block 16µM*, JMJD2A Tudor -25%, BAZ2B block 50µM* and Sfp PPTase inh 50µM*.
`CC(=O)N[C@@H](Cc1ccc(O)cc1)C(=O)O` gave G9a block 23%[59 µM] and Sfp PPTase inh 18%.

Assay outcomes deposited in PubChem by National Center for Advancing Translational Sciences (NCATS).
